Results from the antibiotic and cytotoxicity screens of Wong et al. (2023).
Hit rate of the full screen: of about 39,000 compounds, about 3,300 (8.5%) were called active. For the sample, actives were picked, then their nearest neighbours and some compounds at random.

Test system: HepG2
Experiment: cytotoxicity call (relative viability < 0.9)
Settings: 10 µM

| SMILES | cytotoxicity call |
| --- | --- |
| C[C@@H]1CN([C@H](C)CO)C(=O)Cc2cc(NC(=O)Cc3cn(C)c4ccccc34)ccc2O[C@H]1CN(C)Cc1ccc(Oc2ccccc2)cc1 | inactive |
| C[C@@H]1CN([C@@H](C)CO)C(=O)c2cccc(NC(=O)C3CCCCC3)c2O[C@H]1CN(C)Cc1ccc(Cl)c(Cl)c1 | inactive |
| Cc1ccc(S(=O)(=O)Nc2cccc3c2O[C@H](CN(C)Cc2ccc(C(F)(F)F)cc2)[C@@H](C)CN([C@@H](C)CO)C3=O)cc1 | inactive |
| C[C@@H]1CN([C@@H](C)CO)C(=O)c2cccc(NC(=O)C3CCCCC3)c2O[C@@H]1CN(C)Cc1ccc(C(=O)Nc2ccccc2N)cc1 | active |
| CC(C)NC(=O)N(C)C[C@@H]1Oc2ccc(NC(=O)CCC(F)(F)F)cc2CC(=O)N([C@@H](C)CO)C[C@H]1C | inactive |
| Cc1noc(C)c1S(=O)(=O)Nc1cccc2c1O[C@@H](CN(C)S(=O)(=O)c1ccc(F)cc1)[C@@H](C)CN([C@H](C)CO)C2=O | inactive |
| C[C@@H]1CCCCO[C@H](CN(C)Cc2ccncc2)[C@H](C)CN([C@H](C)CO)C(=O)c2cc(NC(=O)Nc3ccc(C(F)(F)F)cc3)ccc2O1 | active |
| COc1ccc(S(=O)(=O)N(C)C[C@@H]2Oc3c(NC(=O)c4cc(C)nn4C)cccc3C(=O)N([C@H](C)CO)C[C@H]2C)cc1 | inactive |
| COCCOC(=O)N1C(=O)[C@@]2(c3ccccc31)[C@H](C(=O)N1CCc3cc(OC)c(OC)cc3C1)[C@H]1C(=O)O[C@H](c3ccccc3)[C@H](c3ccccc3)N1[C@@H]2c1ccc(O)cc1 | inactive |
| C[C@H](CO)N1C[C@H](C)[C@@H](CN(C)CC2CCCCC2)Oc2c(NC(=O)Cn3cnnn3)cccc2C1=O | inactive |
| CC(C)NC(=O)Nc1ccc2c(c1)C(=O)N([C@H](C)CO)C[C@@H](C)[C@@H](CN(C)C(=O)Nc1ccc(C(F)(F)F)cc1)OCCCC[C@@H](C)O2 | active |
| COc1ccc(S(=O)(=O)Nc2ccc3c(c2)C(=O)N([C@@H](C)CO)C[C@@H](C)[C@H](CN(C)Cc2ccc(Oc4ccccc4)cc2)O3)cc1 | active |
| C[C@H]1CN([C@@H](C)CO)C(=O)Cc2cc(NC(=O)Nc3ccc(F)cc3)ccc2O[C@@H]1CN(C)C(=O)Nc1ccc(C(F)(F)F)cc1 | inactive |
| O=C(C[C@@H]1C[C@@H]2c3cc(NS(=O)(=O)c4ccccc4)ccc3O[C@@H]2[C@@H](CO)O1)NC1CCCCC1 | inactive |
| C[C@@H]1CN([C@@H](C)CO)S(=O)(=O)c2ccc(C#CC3(O)CCCC3)cc2O[C@@H]1CN(C)C(=O)c1cccnc1 | inactive |
| C[C@H]1CN([C@@H](C)CO)C(=O)Cc2cc(NC(=O)Nc3cccc(C(F)(F)F)c3)ccc2O[C@H]1CN(C)S(=O)(=O)c1ccc(Cl)cc1 | active |
| C[C@@H]1CN([C@@H](C)CO)C(=O)c2cccc(NS(=O)(=O)c3cccs3)c2O[C@@H]1CN(C)S(C)(=O)=O | inactive |
| C[C@@H]1CN([C@@H](C)CO)C(=O)c2cc(NC(=O)Nc3ccc(F)cc3)ccc2O[C@@H](C)CCCCO[C@H]1CN(C)Cc1ccccc1 | active |
| C[C@H]1CN([C@@H](C)CO)C(=O)c2c(c3ccccc3n2C)-c2ccccc2CO[C@@H]1CN(C)C(=O)c1ccc(F)cc1 | inactive |
| COc1cccc(S(=O)(=O)N(C)C[C@H]2Oc3cc(C4=CCCC4)ccc3S(=O)(=O)N([C@@H](C)CO)C[C@@H]2C)c1 | inactive |

| SMILES | cytotoxicity call |
| --- | --- |
| C[C@@H]1CN([C@H](C)CO)C(=O)c2c(c3ccccc3n2C)-c2ccccc2CO[C@@H]1CN(C)Cc1ccc(Oc2ccccc2)cc1 | inactive |
| O=C(C[C@@H]1C=C[C@H](NC(=O)CN2CCOCC2)[C@@H](CO)O1)NCc1cccc(F)c1 | inactive |
| NC1=NCCN1CC(=O)O | active |
| COc1ccc(S(=O)(=O)Nc2cccc3c2O[C@H](CN(C)S(C)(=O)=O)[C@H](C)CN([C@H](C)CO)C3=O)cc1 | inactive |
| CC(C)NC(=O)Nc1ccc2c(c1)C(=O)N([C@@H](C)CO)C[C@H](C)[C@@H](CN(C)C(=O)Nc1ccccc1)OCCCC[C@@H](C)O2 | inactive |
| C[C@@H]1CN([C@H](C)CO)C(=O)c2c(c3ccccc3n2C)-c2ccccc2CO[C@H]1CN(C)C(=O)Nc1ccccc1C(F)(F)F | inactive |
| O=C(CN1C(=O)c2cccc3cccc(c23)C1=O)N1CCN(CCN2C(=O)[C@@H]3[C@@H](C2=O)[C@@H]2C=C[C@@H]3C2)CC1 | inactive |
| O=c1[nH]ncc2ccccc12 | inactive |
| Cc1noc(C)c1NC(=O)Nc1ccc2c(c1)CC(=O)N([C@H](C)CO)C[C@H](C)[C@@H](CN(C)S(=O)(=O)c1cccs1)O2 | inactive |
| CN(Cc1cnc2nc(N)nc(N)c2n1)c1ccc(C(=O)N[C@@H](CCC(=O)O)C(=O)O)cc1 | active |
| C[C@@H]1CN([C@H](C)CO)C(=O)Cc2cc(NS(=O)(=O)c3cn(C)cn3)ccc2O[C@H]1CN(C)C | inactive |
| C[C@@H]1CCCCO[C@@H](CN(C)CC2CCCCC2)[C@@H](C)CN([C@H](C)CO)C(=O)c2cc(NC(=O)Nc3ccc4c(c3)OCO4)ccc2O1 | active |
| Cc1ccc(S(=O)(=O)N(C)C[C@@H]2OCCCC[C@@H](C)Oc3ccc(NC(=O)Nc4c(C)noc4C)cc3C(=O)N([C@@H](C)CO)C[C@H]2C)cc1 | inactive |
| C[C@@H]1CN([C@H](C)CO)C(=O)c2cccc(NC(=O)c3ccncc3)c2O[C@H]1CN(C)C(=O)Nc1ccc2c(c1)OCO2 | inactive |
| CC(C)NC(=O)Nc1ccc2c(c1)C(=O)N([C@@H](C)CO)C[C@@H](C)[C@H](CN(C)C(=O)Nc1ccc(C(F)(F)F)cc1)OCCCC[C@@H](C)O2 | active |
| O=C(C[C@H]1CC[C@H]2[C@@H](COC[C@@H](O)CN2C(=O)Nc2ccc(Cl)c(Cl)c2)O1)NCc1ccncc1 | inactive |
| Cc1noc(C)c1NC(=O)Nc1cccc2c1O[C@@H](CN(C)Cc1ccc(-c3ccccc3)cc1)[C@@H](C)CN([C@@H](C)CO)C2=O | inactive |
| Nc1ccccc1CO | active |
| Cc1noc(C)c1S(=O)(=O)N(C)C[C@@H]1OCc2cnnn2CCCC(=O)N([C@@H](C)CO)C[C@H]1C | inactive |
